Most compounds without a hit are left out; they make up all but 1.2% or so of the library.
BJeLR viability: kills HRASV12-expressing BJeLR cells. BJeLR (HRASV12) viability, CellTiter-Glo ATP luminescence, 48 h. inhibition, % (concentration not given with the values). 300,000 compounds, 0.17% hits. AID 1554; in the data active = inhibition above about 50%
MazF activator: activators of E. coli MazEF toxin-antitoxin RNase | activation, % at 20 µM | P0AE70 | 350,000 compounds, 0.32% hits | AID 504720 | FAM/BHQ RNA-DNA oligo cleavage fluorescence, 5 h; in the data active = activation above about 50%
Target sequence (P0AE70 whole entry, looked up): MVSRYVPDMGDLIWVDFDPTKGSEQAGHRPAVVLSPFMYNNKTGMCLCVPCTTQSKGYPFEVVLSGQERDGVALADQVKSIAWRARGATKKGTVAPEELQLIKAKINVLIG
PriA SSB inh: K. pneumoniae PriA-SSBct interaction inhibition. AlphaScreen SSBct-PriA binding, biotinylated peptide. inhibition, % at 33 µM. 430,000 compounds, 0.6% hits. AID 1272365; in the data active = inhibition mostly above about 37%, no sharp cut-off; inactive = mostly below about 20%;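 also: plate controls were negative control peptide for no effect and reference peptide for full effect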
RN4220 kill: kills Staphylococcus aureus RN4220; AID 1259311; 330,000 compounds, 0.33% hits; inhibition, % (no concentration beside the values); S. aureus RN4220 growth, OD600, 16 h; in the data active = inhibition above about 85%;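 also: plate controls were untreated cells for no effect and reference antibiotic for full effect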
Sa ugtP lethal: growth inhibition of S. aureus ugtP deletion strain | S. aureus RN4220 ugtP deletion, OD600 growth, 16 h | AID 1259309 | growth inhibition, % (concentration not given with the values) | 330,000 compounds, 0.54% hits; in the data active = growth inhibition above about 68%;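 also: plate controls were untreated wells for no effect and antibiotic for full effect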
Active calls of the source: *.

`CCN(CC)C(=O)C1CCCN(c2ccc([N+](=O)[O-])cc2C=NNC(=O)c2cccc([N+](=O)[O-])c2)C1` (stereo unspecified) gave PriA SSB inh -8, RN4220 kill -5 and Sa ugtP lethal 2.
Cc1c(OCC(=O)NCc2ccncc2)ccc2c3c(c(=O)oc12)CCCC3 was read as BJeLR viability 7, MazF activator 53*, PriA SSB inh 6, RN4220 kill -1 and Sa ugtP lethal 4.
COc1cc(/C=C/c2cc[n+](C)cc2)ccc1OCC(=O)Nc1ccc(Cl)c(Cl)c1 was read as BJeLR viability 5, MazF activator -13, PriA SSB inh 6, RN4220 kill 78 and Sa ugtP lethal 100*.
For N#C/C(=C/C1=C(N2CCOCC2)C(=C/c2ccccc2)/CC1)C(=O)Nc1ccccc1F the results were MazF activator -139, PriA SSB inh 17, RN4220 kill 7 and Sa ugtP lethal -7.
For c1ccc(-c2onc(-c3ccco3)c2-c2ccc3[nH]ccc3c2)cc1 the results were BJeLR viability -12, MazF activator 2, PriA SSB inh 21, RN4220 kill -31 and Sa ugtP lethal 85*.
`CC(=O)n1cc(/C=C2/N=C(c3ccccc3)OC2=O)c2ccccc21` gave BJeLR viability -7, MazF activator 149*, PriA SSB inh -2, RN4220 kill -1 and Sa ugtP lethal -1.
For CC1Oc2ccccc2N(CC(=O)Nc2ccc(F)cc2)C1=O (stereo unspecified) the results were BJeLR viability -6, MazF activator -24, PriA SSB inh -6, RN4220 kill -2 and Sa ugtP lethal 0.
`N#C/C(=C\c1ccc(-c2ccc(F)cc2)o1)C(=O)Nc1nc(-c2cccs2)cs1` gave BJeLR viability -16, MazF activator 128*, PriA SSB inh -1, RN4220 kill 6 and Sa ugtP lethal -15.
Screening Cc1cc(=O)[nH]c(SCC(=O)NC(C)C2CC3CCC2C3)c1C#N (stereo unspecified) returned BJeLR viability 0, MazF activator 11, PriA SSB inh -5, RN4220 kill 2 and Sa ugtP lethal 4.
COc1ccccc1CCC(=O)OCC(=O)Nc1cccc(S(=O)(=O)N2CCOCC2)c1 was read as BJeLR viability 0, MazF activator -1, PriA SSB inh -10, RN4220 kill 8 and Sa ugtP lethal 11.
Screening COc1ccc2c(c1)CCCC2(O)CNC(=O)c1ccc(S(=O)(=O)N(C)C)cc1 (stereo unspecified) returned PriA SSB inh -31.
Cc1ccc(O)c(N=Nc2ccc(S(=O)(=O)N3CCOCC3)cc2)c1 was read as BJeLR viability -9, MazF activator 4, PriA SSB inh 39*, RN4220 kill 14 and Sa ugtP lethal 2.
Screening Cc1ccc(Nc2nc(Cl)c(C=O)s2)cc1Cl returned BJeLR viability 0, MazF activator 53*, PriA SSB inh -19, RN4220 kill -4 and Sa ugtP lethal 7.
COc1cc(/C=N/NC(=O)CC#N)ccc1OCc1ccccc1 was read as PriA SSB inh active.
`O=C(Sc1cccc2cccnc12)c1ccccc1Br` gave BJeLR viability 97*.
O=C1CC(c2ccc(O)c(O)c2)Oc2cc(O)cc(O)c21 (stereo unspecified) was read as BJeLR viability -6, MazF activator 3, PriA SSB inh 4, RN4220 kill 2 and Sa ugtP lethal 1.
For Cc1cc(C)cc(NC(=O)c2ccc([N+](=O)[O-])o2)c1 the results were BJeLR viability -15, MazF activator 4, PriA SSB inh 6, RN4220 kill 93* and Sa ugtP lethal 94*.
`Cc1ccc(S(=O)(=O)N=S(c2ccccc2)C(C)C)cc1` (stereo unspecified) gave PriA SSB inh -5.
Cc1c(NC(=O)CN2C(=O)NC3(CCCCC3C)C2=O)cccc1[N+](=O)[O-] (stereo unspecified) was read as MazF activator 0, PriA SSB inh -6, RN4220 kill -1 and Sa ugtP lethal 1.
For COc1ccc(CCNc2nnc(Sc3nnnn3-c3ccccc3)s2)cc1OC the results were BJeLR viability 60*, MazF activator -7, PriA SSB inh -13, RN4220 kill 0 and Sa ugtP lethal 8.
For CCCCCCCCC[n+]1cccc2c3ccccc3ccc21 the results were BJeLR viability 10, MazF activator 21, PriA SSB inh -28, RN4220 kill 100* and Sa ugtP lethal 100*.
Screening Cc1cc(C(=O)O)c(C)n1C1CC1 returned BJeLR viability -1, MazF activator 4, PriA SSB inh 1, RN4220 kill 1 and Sa ugtP lethal -1.
Screening CCc1ccccc1-n1nnnc1-c1cnccc1C(F)(F)F returned BJeLR viability 2, MazF activator 3, PriA SSB inh 0, RN4220 kill 0 and Sa ugtP lethal -4.
O=S1(=O)N=C(N/N=C/c2ccccn2)c2ccccc21 was read as BJeLR viability -5 and MazF activator -1.
COc1cnc(-c2ccccn2)nc1Oc1cccc(C(F)(F)F)c1 was read as BJeLR viability 5.
For CCn1cc(C(=O)O)c(=O)c2cc(F)c(N3CCN(C(=O)Nc4ccccc4)CC3)cc21 the results were BJeLR viability 4, MazF activator -4, PriA SSB inh -6, RN4220 kill 86 and Sa ugtP lethal 96*.
`COCCNC(=O)Cn1cc(/C=C2\C(=O)NC(=O)N(c3ccccc3F)C2=O)c2ccccc21` gave BJeLR viability 5, MazF activator active, PriA SSB inh -3, RN4220 kill 2 and Sa ugtP lethal -6.
Screening O=C1C2=C(NC(=S)NC2c2ccc(Cl)cc2)NC(c2ccc(Cl)cc2)N1c1ccc(Cl)cc1 (stereo unspecified) returned BJeLR viability -5, MazF activator -2, PriA SSB inh -7, RN4220 kill 100* and Sa ugtP lethal 93*.
`CC1(C)SC2C(NC(=O)C(N)c3ccccc3)C(=O)N2C1C(=O)OC1OC(=O)c2ccccc21` (stereo unspecified) gave RN4220 kill 100* and Sa ugtP lethal 101*.
C=CCN=c1scc(-c2ccc(C)cc2)n1/N=C/c1ccccn1 was read as PriA SSB inh active.
CCCNC(=O)c1ccc2nc(N)sc2c1 was read as PriA SSB inh 87*.
For Cc1ccccc1C1=C/C(=C(\SS/C(C(=O)c2ccc(OCC(=O)O)c(Cl)c2Cl)=C2\C=C(c3ccccc3C)SS2)C(=O)c2ccc(OCC(=O)O)c(Cl)c2Cl)SS1 the results were MazF activator -40 and PriA SSB inh 62*.
For Cc1cc(/C=C2\C(=O)NC(=O)N(c3ccc(Br)cc3)C2=O)c(C)n1C the results were BJeLR viability -10, MazF activator 87*, PriA SSB inh -9, RN4220 kill 3 and Sa ugtP lethal 3.
Nc1ccc(N=Nc2ccc(N)cc2)cc1 was read as BJeLR viability 1, MazF activator 2, PriA SSB inh 15, RN4220 kill 8 and Sa ugtP lethal -4.
O=[N+]([O-])c1ccccc1NN=Cc1ccccc1Cl was read as PriA SSB inh -9, RN4220 kill 11 and Sa ugtP lethal -2.
For NNc1nc(-c2ccccn2)cs1 the results were PriA SSB inh 130*.
COC1CC(OC2CCC3(C)C(CCC4C3CCC3(C)C(C5=CC(=O)OC5)C(OC(C)=O)CC43O)C2)OC(C)C1OC1OC(COC2OC(CO)C(O)C(O)C2O)C(O)C(O)C1O (stereo unspecified) was read as BJeLR viability 51*.
Screening CC[n+]1c(/C=C/C=C/c2ccc(N(C)C)cc2)sc2ccccc21 returned BJeLR viability 13, MazF activator 4, PriA SSB inh 61*, RN4220 kill 88* and Sa ugtP lethal 82*.
